Screens (PubChem BioAssay)
GPR151 ag = activators of human GPR151 | activation, % at 11.2 µM | Q8TDV0 | 650,000 tested, 1% active | PathHunter beta-arrestin GPR151 cells, luminescence; in the data active = activation above about 4.9%;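 note: 0% = median of compound wells and 100% = cells with positive control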
FBW7 act = human FBW7 E3 ligase activation, primary screen; Q969H0; AlphaScreen FBW7–phospho-cyclin E peptide binding, activator screen; normalized activity (activation), % at 26.1 µM; 650,000 tested, 0.13% active; AID 1259310; in the data active = normalized activity above about 1.9%;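 note: purified mutant Fbw7 with reduced substrate affinity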
TEAD-YAP inh = TEAD-YAP interaction inhibition; HEK-TIYL cells, TEAD-Gal4/YAP UAS-luciferase luminescence; inhibition, % at 9.12 µM; 640,000 tested, 1.4% active; AID 1259422; in the data active = inhibition above about 32%;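 note: 0% = median of test compound wells and 100% = reference inhibitor wells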
MITF inh = human MITF inhibition, primary screen. AID 1259374. AlphaScreen MITF homodimerization, bead proximity signal. O75030. inhibition, % at 2.6 µM. 650,000 tested, 0.91% active; in the data active = inhibition above about 50%;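 note: 0% = vehicle wells with protein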
Target sequence (O75030 whole entry, looked up): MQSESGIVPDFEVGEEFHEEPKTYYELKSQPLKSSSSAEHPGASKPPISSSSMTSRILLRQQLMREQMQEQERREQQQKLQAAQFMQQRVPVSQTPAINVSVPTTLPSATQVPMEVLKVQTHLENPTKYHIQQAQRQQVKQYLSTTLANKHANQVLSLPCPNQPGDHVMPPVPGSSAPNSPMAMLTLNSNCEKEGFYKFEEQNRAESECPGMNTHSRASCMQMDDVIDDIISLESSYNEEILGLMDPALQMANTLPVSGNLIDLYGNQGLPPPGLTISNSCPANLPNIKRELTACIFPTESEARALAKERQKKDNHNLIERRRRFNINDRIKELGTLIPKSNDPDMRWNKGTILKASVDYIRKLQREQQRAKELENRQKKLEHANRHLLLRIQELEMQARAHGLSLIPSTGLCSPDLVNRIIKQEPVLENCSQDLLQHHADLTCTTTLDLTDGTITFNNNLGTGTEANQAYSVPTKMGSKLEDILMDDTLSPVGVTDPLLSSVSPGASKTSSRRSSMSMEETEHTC
GPR151 conf act = human GPR151 activation, confirmation screen. AID 1508609. GPR151 PathHunter beta-arrestin cells, luminescence, 90 min; % of EA-reagent control over plate median. 6,700 tested, under 10 active. shares compounds with GPR151 ag. activation, % at 11.2 µM;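 active = mean percent activation across replicates above the confirmation screen cutoff of 4.91%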
GPR119 counter = activates human GPR119 in a GPR151 counter-screen; shares compounds with GPR151 ag; 6,700 tested, 0.3% active; activation, % at 11.2 µM; AID 1508611; GPR119 PathHunter beta-arrestin cells, luminescence, 90 min; 0 = compound-well median, 100 = enzyme-acceptor control;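 active = mean percent activation in the counterscreen above 29.09%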;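 note: counterscreen on off-target GPR119 to flag nonselective hits from the GPR151 activator screen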
Starred values were filed as active, the others as inactive; · = not tested or not shown. Sampled rows, rich in hits. Any-hit rate of the full collection: about 3.5%.

SMILES	GPR151 ag	FBW7 act	TEAD-YAP inh	MITF inh	GPR151 conf act	GPR119 counter
O=C(COc1ccc([N+](=O)[O-])cc1)Nc1cccc2cccnc12	5.9*	0	5	-1	0	8
Cc1c(C#N)c2nc3c(c(-c4ccccc4)c2n1-c1ccccc1)CCC3	0	1	0	7	·	·
Cc1ccc(Sc2cc(C(=O)NC3CC3)c3ccccc3n2)cc1	5.4*	0	1	3	0	-5
CC12c3ccccc3C(c3ccccc31)C1C(=O)N(NC(=O)c3cccnc3)C(=O)C12 (stereo not drawn)	0	0	11	-10	·	·
CCN(C(=O)COC(=O)c1[nH]c(=O)[nH]c(=O)c1N)c1cccc2ccccc12	2	-1	3	23	·	·
COc1cccc(C2=N/C(=C\c3cn(C(C)=O)c4ccccc34)C(=O)O2)c1	7.5*	0	5	2	0	8
CCc1c(C)sc(NC(=O)CCCn2cnc([N+](=O)[O-])n2)c1C#N	-1	0	0	-8	·	·
Cc1n[nH]c(=O)nc1N/N=C/c1ccccc1Cl	-7	0	-3	-1	·	·
COc1ccc(-c2nc(NC(C)=O)sc2C)cc1OC	6.0*	0	12	12	-1	-8
Cc1cccc(NC(=O)CSc2nnc(CN3CCOCC3)n2C)c1C	0	0	6	3	·	·
COC(=O)c1ccccc1NC(=O)c1ccccc1OC	1	0	3	6	·	·
COc1ccc(S(=O)(=O)N(C)CC(=O)NC2CCCCCC2)cc1C	1	0	0	-10	·	·
CCCNC(=O)c1csc(-c2c(C)nn(C)c2C)n1	5.2*	0	-5	27	0	10
N/C(=N\OC(=O)CCCN1C(=O)c2ccccc2C1=O)c1ccccn1	5.3*	0	1	1	2	1
Cc1ccc(-c2nc3cccnc3s2)cc1NC(=O)C(C)C	0	0	-8	3	·	·
Cc1ccc(NC(=O)CC2(CC(=O)O)CCCCC2)c(C)c1	5.7*	0	-3	15	0	8
CCCCC1CN(CCNC(=O)Cn2cnnn2)Cc2ccccc2O1 (stereo not drawn)	1	0	2	10	·	·
O=C(/C=C/c1cccs1)NC(=S)Nc1cc([N+](=O)[O-])ccc1O	5.4*	0	-12	34	0	-7
Cc1cc(Br)ccc1NC(=O)c1ccc(C#N)cc1F	13*	0	-6	-14	-1	6
Cc1csc(NC(=O)CSc2nnc(CSCc3ccc(F)cc3)n2C)n1	5.1*	0	15	-10	0	7
CSc1nnc2c(n1)OC(c1ccsc1)Nc1ccccc1-2 (stereo not drawn)	0	1	-3	11	·	·
Cc1ccc2c(c1)cc(CN(CCc1ccccc1)C(=O)N1CCOCC1)c1nnnn12	5.2*	0	3	22	1	3
Fc1cccc(/C=N/Nc2ncnc3nc[nH]c23)c1	-7	0	9	9	·	·
O=C(Cn1ncc2ccccc2c1=O)NNC(=S)NC1CC2CCC1C2 (stereo not drawn)	10*	1	5	5	0	8
O=C(c1ccco1)N1CCC(Cn2c(COc3ccccc3)nc3ccccc32)CC1	7.5*	0	-23	13	0	-11
SMILES	GPR151 ag	FBW7 act	TEAD-YAP inh	MITF inh	GPR151 conf act	GPR119 counter
CCCC(=O)Nc1cccc(CNC(=O)Nc2ccc(-c3cn[nH]c3)cc2)c1	-2	0	-20	18	·	·
O=C(Nc1ccccc1Br)c1c(O)c2cccc3c2n(c1=O)CC3	5.4*	0	4	-15	-1	-10
Cc1cc2c(cc1S(=O)(=O)N(C)c1ccc(Br)cc1)OCC(=O)N2	10*	0	2	14	1	4
COc1cccc(CN2CCNC(=O)C2CC(=O)N(C)Cc2nc(C)cs2)c1OC (stereo not drawn)	5.7*	0	-3	-13	-1	-17
CCNc1nc(OC)nc(Oc2ccc(C(=O)OCC)cc2)n1	-1	1	4	11	·	·
COc1cc(NC(=O)c2noc(C)c2[N+](=O)[O-])cc(OC)c1OC	-2	1	12	5	·	·
COc1ccc(C2/C(=C(\O)c3ccccc3)C(=O)C(=O)N2c2nc3ccccc3s2)c(OC)c1 (stereo not drawn)	0	0	20	18	·	·
CCC(c1nnnn1C(C)(C)CC)N1CCN(Cc2ccccc2)CC1 (stereo not drawn)	6.3*	0	-9	4	-1	-13
Cc1nn(-c2cccc(Cl)c2)c2c1C(c1ccccc1Cl)C(C#N)=C(N)O2 (stereo not drawn)	5.5*	0	2	10	0	3
COc1ccc(CCNC(=O)CN2N=C(c3ccc(C)cc3)CCC2=O)cc1OC	6.7*	0	-7	-6	1	-2
COc1cccc(CNC(=O)Nc2ccc(-c3cn[nH]c3)cc2N(C)CCN(C)C)c1	1	1	-2	29	·	·
CCN(CC)C(=O)c1sc2ncn(Cc3ccccc3F)c(=O)c2c1C	1	0	3	9	·	·
NS(=O)(=O)c1ccc(N/N=C2\CCc3ccccc32)c([N+](=O)[O-])c1	7.5*	0	0	10	-1	-8
COCCCNC(=O)/C=C/c1ccc(C)cc1	3	0	-30	9	·	·
O=C(CN1C(=O)CC(c2ccco2)Sc2ccccc21)Nc1ccc(F)cc1F (stereo not drawn)	7.5*	0	15	16	1	0
Cc1sc(NC(=O)CCS(=O)(=O)c2ccc(Cl)cc2)c(C#N)c1C	5.2*	0	2	11	0	1
COc1ccc(C2C(C(C)=O)=C(O)C(=O)N2c2ccc(O)cc2)cc1 (stereo not drawn)	0	0	0	12	·	·
O=C(CN1CCCC1)Nc1ccccc1	4	1	-14	11	·	·
O=C1CC(C(=O)N2CCC3(CC2)CC3C(=O)NCCC2=CCCCC2)c2ccccc21 (stereo not drawn)	5.5*	0	-5	-4	0	6
COc1ccc(-c2noc(CNC(=O)Cc3ccc(OC)c(OC)c3)n2)cc1	5.1*	1	7	6	-1	-15
CCn1nc(C(=O)Nc2cc(C)nn2-c2nc3ccccc3s2)cc1C	0	0	13	1	·	·
CCC(=O)NC(=S)Nc1cccc(C(=O)O)c1C	-1	0	8	1	·	·
COc1cc(OC)cc(C(=O)N2CCc3ccccc3C2CNC(=O)Nc2ccc(Cl)c(Cl)c2)c1 (stereo not drawn)	5.3*	0	4	-8	1	9
